NTMT1 inh = NTMT1 methyltransferase inhibition; NTMT1 MTase-Glo SAH luminescence, purified enzyme; Potency, µM (highest dose often 114 µM), hits mostly inhibitors; Q9BV86; 59,000 tested, 2.5% active; further: nearly all actives have a fitted effect of over 65% in size
Target sequence (Q9BV86 whole entry, looked up): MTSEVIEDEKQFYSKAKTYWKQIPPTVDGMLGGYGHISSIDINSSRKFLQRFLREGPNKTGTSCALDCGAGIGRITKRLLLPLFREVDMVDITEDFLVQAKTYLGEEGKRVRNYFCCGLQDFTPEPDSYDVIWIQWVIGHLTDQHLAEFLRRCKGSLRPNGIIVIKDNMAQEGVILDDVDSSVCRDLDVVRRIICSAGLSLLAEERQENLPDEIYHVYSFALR
p53null 39C tox = p53 null cell cytotoxicity, nonpermissive temperature; H1299 p53-null (neo) cells, 39C, ATPlite viability, 24 h; Potency, µM (top dose mostly 46.1 µM), hits mostly cytotoxic; 55,000 tested, 0.97% active; further: nearly all actives have a fitted effect of over 50% in size
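Concentration-response (up to 46 uM) was run for 24 h at the nonpermissive 39C on H1299-p53A138V or H1299-neo cells. ATP content was measured with ATPlite luminescence. AC50 values were Hill-modeled after normalizing between DMSO and 100 uM tamoxifen killing.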
SKOV3 invasion = ovarian cancer metastasis inhibition, 3D TME model | AID 1963576 | Potency, µM (highest dose often 45.8 µM), hits mostly inhibitors | 46,000 tested, 0.1% active | SKOV3ip1-GFP adhesion/invasion on 3D omental model, fluorescence; further: nearly all actives have a fitted effect of over 65% in size
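Adhesion/invasion was scored as fixed GFP-labeled SKOV3ip1 cell counts (488/509 nm), normalized to DMSO and tomatine controls. Cancer cells in serum-free medium, with four compound doses (0.36-46 umol/L), sat 2 hr at RT then 16 hr at 37 C on a 48 hr fibroblast/mesothelial/ECM culture.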
p53null 32C tox = selectivity test: cytotoxicity in p53 null cells, permissive temperature; H1299-neo p53 null cells, ATP luminescence, 24 h, 32C; Potency, µM (highest dose often 46.1 µM), actives largely listed as cytotoxic; 55,000 tested, 0.62% active; AID 903; further: nearly all actives have a fitted effect of over 55% in size
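ATP-content luminescence in p53-null H1299-neo cells after 24 h compound exposure (up to 46 uM) at 32C permissive temperature; 0% and 100% killing set by DMSO and 100 uM tamoxifen; Hill-equation AC50.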
DYRK1A KinaseGlo = blocks recombinant human DYRK1A kinase activity. shares compounds with NTMT1 inh. recombinant DYRK1A, Kinase-Glo ATP depletion luminescence. Potency, µM (doses to about 76.9 µM), hits mostly inhibitors. 100 tested, 80% active. AID 2705
CLK4 inh = confirmation of human CLK4 kinase inhibitors, SAR round 2; shares compounds with NTMT1 inh; recombinant Clk4, Kinase-Glo ATP luminescence, 4.5 h; Potency, µM (doses to about 76.9 µM), most hits filed as inhibitors; 90 tested, 90% active
Sfp PPTase inh = inhibitors of Bacillus subtilis Sfp PPTase, optimization followup. shares compounds with NTMT1 inh. purified Sfp PPTase enzyme activity, qHTS. Potency, µM (doses to about 114 µM), hits mostly inhibitors. 230 tested, 78% active. AID 540350
Bsub HM489 growth = Sfp PPTase inhibitors: growth inhibition of B. subtilis HM489; shares compounds with NTMT1 inh; B. subtilis HM489 (acpS-) growth, BacTiter-Glo, 5 h; Potency, µM (top dose mostly 114 µM), usual class: inhibitors; 220 tested, 50% active; AID 540353
Sfp gel opt = inhibitors of Bacillus subtilis Sfp PPTase, gel-based followup; purified Sfp PPTase, gel-based product detection; Potency, µM (series often up to 250 µM), usual class: inhibitors; shares compounds with NTMT1 inh; 220 tested, 54% active
Sfp inh SAR2 = inhibitors of Bacillus subtilis Sfp PPTase, SAR round 2; 230 tested, 87% active; purified Sfp enzyme, PPTase activity, qHTS; shares compounds with NTMT1 inh; AID 602370; Potency, µM (highest dose often 57.1 µM), most hits filed as inhibitors
HSD17B4 counter = inhibits human HSD17B4, off-target for HPGD inhibitors. Potency, µM (highest dose often 57.1 µM), hits mostly inhibitors. 230 tested, 10% active. purified HSD17B4, estradiol/NAD+, NADH fluorescence. shares compounds with NTMT1 inh. AID 743187
ALDH1A1 counter = counter-screen for HPGD inhibitors: human ALDH1A1 inhibition; 230 tested, 93% active; Potency, µM (top dose mostly 57.1 µM), usual class: inhibitors; shares compounds with NTMT1 inh; recombinant ALDH1A1, NADH fluorescence, propionaldehyde/NAD+
NNMT inh = counter-screen for NTMT1 inhibitors: human NNMT inhibition; 120 tested, 10% active; shares compounds with NTMT1 inh; Potency, µM (highest dose often 57.1 µM), most hits filed as inhibitors; AID 1645878; NNMT MTase-Glo luminescence, SAH detection
Target sequence (P40261 whole entry, looked up): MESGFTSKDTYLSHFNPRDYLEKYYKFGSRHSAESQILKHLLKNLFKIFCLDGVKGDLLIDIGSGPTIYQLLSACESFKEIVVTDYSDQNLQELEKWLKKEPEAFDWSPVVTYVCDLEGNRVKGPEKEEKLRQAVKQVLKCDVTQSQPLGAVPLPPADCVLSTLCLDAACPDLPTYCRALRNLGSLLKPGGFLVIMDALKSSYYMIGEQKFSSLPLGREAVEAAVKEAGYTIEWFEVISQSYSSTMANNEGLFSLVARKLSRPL
A number is an active result; 0 = inactive; ? = inconclusive; - = not tested or not shown. This excerpt belongs to a sample that is enriched for hits. The call rests on the fitted dose curve; in most records, active means well fitted curve in the direction sought with a large enough effect; inconclusive means small, poorly fitted or top-dose-only effect, or another doubt; inactive means no such curve, though single readings can be large; an effect the other way counts as inactive or inconclusive.

SMILES	NTMT1 inh	p53null 39C tox	SKOV3 invasion	p53null 32C tox	others
Cc1ccc(CN(C)c2ncnc3ccc(-c4ccc(CO)n4C)cc23)o1	-	-	-	-	CLK4 inh=23µM
COc1cc(N2CCC(N3CCN(C)CC3)CC2)ccc1Nc1ncc(Cl)c(-c2c[nH]c3ccccc23)n1	20µM	-	-	-	NNMT inh=?
CCC1C(=O)N(C)c2cnc(Nc3ccc(C(=O)NC4CCN(C)CC4)cc3OC)nc2N1C1CCCC1 (stereo not drawn)	12.6µM	-	-	-	NNMT inh=?
O=C(Nc1ccc2nc(SCC(=O)N3CCCC3)sc2c1)c1cccc(Cl)c1	0	?	0	0
c1coc(-c2ccc3ncnc(NCc4cccs4)c3c2)c1	0	-	-	-	DYRK1A KinaseGlo=6.5µM
Nc1ccc2c(c1)C(=O)NS2(=O)=O	0	-	-	-
Cc1ccc(-n2cnc3cc(C(=O)N4CCCCC4)ccc32)cc1	0	-	-	-
COc1ccc(NC(=S)N2CCN(c3cccc(C(F)(F)F)c3)CC2)nc1	?	-	-	-	Sfp PPTase inh=?;Bsub HM489 growth=0;Sfp gel opt=0;Sfp inh SAR2=?;HSD17B4 counter=0;ALDH1A1 counter=3.4µM
Cc1cccc(S(=O)(=O)Nc2cccc(-c3ccc(N4CCCCC4)nn3)c2)c1	0	?	0	?
CC1CCCN(c2nc(-c3ccccc3O)nc3ccccc23)C1 (stereo not drawn)	0	0	0	0
Cc1cncc(NC(=S)N2CCN(c3cccc(C(F)(F)F)c3)CC2)c1	?	-	-	-	Sfp PPTase inh=?;Bsub HM489 growth=0;Sfp gel opt=?;Sfp inh SAR2=?;HSD17B4 counter=0;ALDH1A1 counter=0
FC(F)(F)c1cccc(N2CCN(C(=S)Nc3cccnc3)CC2)c1	?	-	-	-	Sfp PPTase inh=?;Bsub HM489 growth=?;Sfp gel opt=0;Sfp inh SAR2=41µM;HSD17B4 counter=0;ALDH1A1 counter=11µM
N#Cc1ccccc1CCc1nc2ncc(Br)cc2[nH]1	0	-	-	-
O=C(c1ccc2c(c1)ncn2-c1cccc(C(F)(F)F)c1)N1CCCCC1	0	-	-	-	HSD17B4 counter=0;ALDH1A1 counter=?
Cc1nc(C(C)N(C)c2ncnc3ccc(-c4ccc5c(c4)OCO5)cc23)cs1 (stereo not drawn)	0	-	-	-	CLK4 inh=29µM
CC(=O)c1cccc(Nc2nc(-c3ccccc3Cl)nc3ccccc23)c1	0	?	0	0
O=Cc1ccc(-c2ccc3ncnc(NCc4cccs4)c3c2)o1	?	-	-	-	CLK4 inh=26µM
Cc1cc(-c2ncc(CC(=O)Nc3ccc(-c4cnccn4)cn3)cc2C)ccn1	0	-	0	-	NNMT inh=?
COc1cc(OC)c(NC(=O)NCc2cccn2Cc2ccccc2)cc1Cl	0	0	0	0
CCOC(=O)c1ccoc1-c1ccc2ncnc(NCc3ncc[nH]3)c2c1	0	-	-	-	DYRK1A KinaseGlo=?
COc1cccc(CNc2ccc(S(=O)(=O)Nc3ncc(C)s3)cc2)c1O	0	-	-	-
Cc1ccc(CNc2ncnc3ccc(-c4ccoc4C)cc23)o1	?	-	-	-	DYRK1A KinaseGlo=4.6µM
CC(Oc1cc(-n2cnc3ccc(CN4CCN(C)CC4)cc32)sc1C(N)=O)c1ccccc1C(F)(F)F (stereo not drawn)	0	-	-	-
COc1cnc(-c2ccccc2C(C)C)nc1NCc1ccc(-c2cccnc2)cc1	0	-	-	-
CS(=O)(=O)c1ccc(C(=O)OCC(=O)N2Cc3ccccc3C2)cc1[N+](=O)[O-]	0	-	-	-
